Measurements from PubChem BioAssay AID1063 (University of Pittsburgh Molecular Library Screening Center, 2008).
The whole screen tested about 200,000 compounds, of which about 18,000 (9%) were called active. No stated cut-off is given here; in the data, active means inhibition above about 50%; inactive means the rest. This excerpt belongs to a sample that is enriched for actives.

Assay: antileishmanial activity against promastigotes – primary screen (AID 1063);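 further: promastigotes grown with compound for 44 hours at 28 °C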
Settings: Leishmania major promastigotes, resazurin fluorescence viability; at 10 µM; active compounds read high

Compound	inhibition
N#C/C(=C/c1ccc(N2CCOCC2)o1)C(=O)N1CCOCC1	54.5% (active)
O=C(CN1CCCCC1)N1c2ccccc2Sc2ccc(C(F)(F)F)cc21	92% (active)
COc1cccc(-c2nn(C)c3sc(C(=O)N4CCN(c5ccccc5)CC4)cc23)c1	20.1% (inactive)
CCOc1ccc2nc(SC(CC)C(=O)Nc3cc(C)on3)sc2c1 (centres undefined)	6.15% (inactive)
Cc1ccc(S(=O)(=O)N2CCOCC2)cc1NC(=O)CSc1nnc(N)s1	-4.64% (inactive)
CCn1c(SCc2ccccc2)nc2c(c1=O)SCC2	-0.56% (inactive)
CCC(C)(C)NC(=O)/C=C/c1cc(OC)c(OC)c(S(=O)(=O)N2CCc3ccccc32)c1	-8.31% (inactive)
O=C(COc1ccc(Cl)cc1)NCc1nnc(SCC(=O)NCC2CCCO2)o1 (centres undefined)	-8.43% (inactive)
Cc1ccc2nsnc2c1S(=O)(=O)N1CCCC1C(=O)O (centres undefined)	-8.56% (inactive)
CN(C)c1ccc(CNC2C3CC4CC(C3)CC2C4)cc1 (centres undefined)	75.6% (active)
CCCOc1ccc(C2NC(=O)NC(c3ccccc3)=C2C(C)=O)cc1OCC (centres undefined)	71.8% (active)
CC(=O)Nc1cccc(-c2nc3ccccc3s2)c1C	17.8% (inactive)
CC(OC(=O)CCc1nc(=O)c2ccccc2n1C)C(=O)NCc1ccc2c(c1)OCO2 (centres undefined)	-3.8% (inactive)
COc1ccc(-c2cc(C(=O)NCCCn3ccnc3)no2)cc1	36.3% (inactive)
CCn1c2ccccc2c2cc(NC(=O)COC(=O)c3cc(S(=O)(=O)N4CCCCC4)ccc3Cl)ccc21	73.8% (active)
CN1CCN(c2ccc([N+](=O)[O-])c(Sc3nc4ccccc4[nH]3)c2)CC1	57% (active)
COc1ccc(C(=O)NC(=S)NNC(=O)CCc2ccccc2)cc1	93.2% (active)
COc1ccc(CC(=O)Nc2cc(S(=O)(=O)N3CCCCC3)ccc2N2CCN(C)CC2)cc1	47% (inactive)
CC1(C)CN(c2ccc(-c3ccnc4ncnn34)cc2)C1=O	8.31% (inactive)
Cc1cc(O)c(NC(=O)c2ccc(C)c([N+](=O)[O-])c2)cc1C	1.25% (inactive)
CC(C)NC(=O)c1ccc(Cl)cc1Cl	-4.71% (inactive)
Cc1cccc(N2CCC(NCc3c(C(=O)N4CCCCC4)nc4c(C)cccn34)CC2)c1	17.5% (inactive)
Cc1ccc(-c2nc(C#N)c(NCCCn3ccnc3)o2)cc1	2.16% (inactive)
O=C(c1ccc(Cl)cc1)c1ccc(OCC(O)CN2CCCCC2)cc1 (centres undefined)	99.2% (active)

Compound	inhibition
O=C(CSc1ccccc1F)NC1CCS(=O)(=O)C1 (centres undefined)	1.43% (inactive)
O=C(Nc1cccc(CCc2ccccn2)c1)c1ccc(Cl)cc1	2.49% (inactive)
CC(=O)c1ccc2c(c1)c1ccccc1n2CC(C)C	9.99% (inactive)
O=C(/C=C/c1ccc(Cl)c([N+](=O)[O-])c1)c1cccnc1	100% (active)
O=C(Nc1ccc(S(=O)(=O)N2CCCC2)cc1Cl)C1=COCCO1	13.3% (inactive)
COc1ccc(CN2CCC(c3nc4ccc(Cl)cc4[nH]3)CC2)cc1	95.6% (active)
COc1ccccc1NC(=S)N1CCC(NC(=O)C23CC4CC(CC(C4)C2)C3)CC1	94.4% (active)
COCCNC(=O)C(OC(=O)c1cccs1)c1ccc(F)cc1 (centres undefined)	-3.33% (inactive)
O=C1NCC(=O)N(Cc2ccccc2)/C1=C/c1ccccc1	-0.36% (inactive)
COc1ccc2c(c1)CCC/C2=N\OC(=O)c1ccccc1F	-7.06% (inactive)
Cc1ccc(-c2cn3cc([N+](=O)[O-])ccc3n2)cc1	6.77% (inactive)
Cc1ccc(CC(=O)Nc2ccc(OC(F)F)c(Cl)c2)cc1C	91.2% (active)
CCOC(=O)N1CCN(S(=O)(=O)c2cc(Br)cc3c2N(C(=O)C2CC2)CC3)CC1	-13.7% (inactive)
CNC(=O)c1ccsc1NC(=O)c1ccc(S(=O)(=O)N2CCOCC2)cc1	12.3% (inactive)
CCOC(=O)Cc1csc(NC(=O)COc2ccc3c(C)cc(=O)oc3c2)n1	13.5% (inactive)
Cc1ccc2c(c1)C1CN(C)CCC1N2C(=S)Nc1ccc(Cl)cc1Cl (centres undefined)	31.9% (inactive)
O=c1c(Cl)c(NC2CC2)cnn1-c1ccccc1	-1.71% (inactive)
Cc1ccnc(NC(=O)c2ccco2)n1	-6.16% (inactive)
CCC(=O)Nc1nc2ccccc2n1Cc1ccccc1C	97.5% (active)
COc1ccccc1NC(=O)COC(=O)Cc1ccc(S(=O)(=O)N2CCCCC2)s1	6.48% (inactive)
Cc1ccc(Cl)cc1NC(=O)C1CCN(S(C)(=O)=O)CC1	2.22% (inactive)
C=CCOc1ccc(Cl)cc1CNCCCN1CCOCC1	69.1% (active)
CCCN(CC(=O)Nc1ccc(OC)c(OC)c1)CC(=O)Nc1ccc(F)c(F)c1F	-4.92% (inactive)
Cc1nc(SCC(=O)Nc2cc(C)on2)c2c3c(sc2n1)CCCC3	1.37% (inactive)

Compound	inhibition
COc1cccc(OC)c1C(=O)OCC(=O)/C(C#N)=C(\C)N	-3.93% (inactive)
COCCCNCCOCCOc1ccc(Cl)cc1Br	91.2% (active)
CCOC(=O)/C(=C\c1ccc([N+](=O)[O-])cc1)C(=O)c1cc(C(C)=O)c(Nc2ccccc2)s1	101% (active)
Cc1ccc(CC(=O)Nc2cccc(C#N)c2)cc1	-0.29% (inactive)
CN(C)c1nc(N)nc(Cn2nnc(-c3ccc(C(F)(F)F)cc3)n2)n1	-9.02% (inactive)
O=C(O)CCn1c(SCc2cc(=O)n3ccccc3n2)nc2ccsc2c1=O	-0.88% (inactive)
CCOC(=O)c1cnc2ccc(F)cc2c1Nc1ccc2c(c1)OCCO2	85.4% (active)
CCOC(=O)c1c(-c2cccc(N)c2)cn2ccccc12	0.87% (inactive)
CC(C)(C)C(=O)NCCCNc1ccc([N+](=O)[O-])cc1	-6.51% (inactive)
CC1CCN(S(=O)(=O)c2ccc3ncn(CC(=O)N(C)C4CCCCC4)c(=O)c3c2)CC1	-0.9% (inactive)
CCOC(=O)c1[nH]c2ccc(OC)cc2c1NC(=O)N1CCOCC1	2.48% (inactive)
Nc1ccc(OCC(O)C[n+]2ccc(CCS(=O)(=O)[O-])cc2)cc1 (centres undefined)	-3.78% (inactive)
Cc1cc2ccccn2c1C(=O)c1cccc(S(=O)(=O)N2CCOCC2)c1	15.2% (inactive)
O=C(COC(=O)c1ccncc1)c1ccccc1	-4.89% (inactive)
Cc1cc(NC(=O)CCC2COc3ccccc3O2)no1 (centres undefined)	-5.57% (inactive)
O=C(O)C1CC=CCC1C(=O)Nc1ccccc1C(=O)N1CCN(c2ccccc2)CC1 (centres undefined)	-4.97% (inactive)
CCN(CC)CCNC(=O)c1ccc(NS(=O)(=O)c2ccc3c(c2)OCCO3)cc1	-8.8% (inactive)
CCOC(=O)c1oc2c(CN3CCN(CCO)CC3)c(O)c(CC)cc2c(=O)c1-c1nc2ccccc2s1	-5.26% (inactive)
Cc1cc(C)cc(C(=O)N2CCN=C2SCc2ccc([N+](=O)[O-])cc2)c1	20.5% (inactive)
O=C(O)CCN(Cc1ccccc1)S(=O)(=O)c1c(Cl)cccc1Cl	-2.19% (inactive)
CCOC(=O)c1sc(NC(=O)C(CC)Sc2nccn2C)nc1C (centres undefined)	9.41% (inactive)
CCOC(=O)c1sc(=S)n2c1[nH]c(=O)c1ccc(C(=O)OC)cc12	-7.11% (inactive)
C/C(=N\OC(=O)c1ccccc1)c1c(C)nc2cc(C)ccn12	5.76% (inactive)
COc1ccc(CCC(=O)OCC(=O)Nc2ccc(C)c(S(=O)(=O)N(C)C)c2)cc1	-10.7% (inactive)

Compound	inhibition
CC(CN1CCCCC1)OC(=O)c1ccccc1Cl (centres undefined)	-4.92% (inactive)
COc1ccc2oc(=O)c(C(=O)N3CCCC3)cc2c1	-7.26% (inactive)
Cc1ccc(C(=O)N/C(=C/c2cccs2)C(=O)NCC2CCCO2)cc1 (centres undefined)	-3.66% (inactive)
COc1ccccc1-c1nnc(SCC(=O)Nc2ccccc2)o1	2.06% (inactive)
CC(c1ccco1)N(C(=O)COc1ccccc1[N+](=O)[O-])c1ccccn1 (centres undefined)	1.39% (inactive)
COc1ccccc1N1CCN(c2ccc([N+](=O)[O-])nc2)CC1	-10.8% (inactive)
O=c1oc(-c2ccco2)nc2sc3c(c12)CCCCC3	-6.27% (inactive)
CCc1ccc2c(c1)C1(NN=C(c3ccccc3)S1)C(=O)N2 (centres undefined)	99.1% (active)
O=C(Nn1cnc2ccccc2c1=O)c1ccc([N+](=O)[O-])cc1Cl	-9.04% (inactive)
COc1ccc2c(CN3CCN(S(=O)(=O)c4cccs4)CC3)cc(=O)oc2c1	2.99% (inactive)
CC1(C)CN=C(N2CCN(c3ncnc4sc5c(c34)CCCC5)CC2)S1	100% (active)
O=C(O)c1ccc(N/N=C/c2cn(-c3ccccc3)nc2-c2cccs2)cc1	46.2% (inactive)
O=C(CN1CCN(C2CCCCC2)CC1)Nc1ccccc1N1CCCCC1	10.2% (inactive)
O=C(Nc1ccc(N2CCOCC2)cc1)c1ccc(-c2ccccc2[N+](=O)[O-])o1	7.53% (inactive)
CC(=O)c1cnc(-c2ccccc2)s1	-5.94% (inactive)
COc1ccc(-c2csc(-c3cccs3)n2)cc1OC	0.19% (inactive)
COc1ccc2cc(CCl)c(Cl)nc2c1	5.05% (inactive)
O=C(CN1CCN(c2ccccc2F)CC1)c1ccc2c(c1)OCO2	8.93% (inactive)
Cc1ccccc1Nc1scc(-c2ccc(Br)cc2)[n+]1-c1ccccc1C	31% (inactive)
COc1ccc(NC(=O)CN2C(=O)CSC2=O)cc1	-6.2% (inactive)
Cn1ncc2c(NNC(=O)Cc3cccc4ccccc34)ncnc21	61.6% (active)
O=C(CSc1cccc[n+]1[O-])NCCCc1ccccc1	1.17% (inactive)
